About 2,000 (36%) of roughly 5,500 compounds were called active. About 18% were inconclusive and are not listed. Cut-off read from the data, not from the text of the source: active = normalized growth mostly below about 0.91 (no sharp cut-off); inconclusive = no clear call, values can overlap the other calls; inactive = mostly above about 0.92. The list shows a part of the results.
Assay: chemical genetic growth profiling, strain panel (AID 1159580);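 note: tested at 20 µM; growth read once vehicle control cultures reached saturation at 30 °C; 1 = growth at the plate median or of vehicle wells; lower values mean less growth of the strain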
Conditions: S. cerevisiae deletion strains, growth OD

Measured: normalized growth

C=Cc1c(C)c2[n-]c1=Cc1[n-]c(c(CC)c1C)C=c1[n-]c3c(c1C)C(=O)C(C(=O)[O-])C=3c1[n-]c(c(C)c1CCC(=O)[O-])C=2.[Cu] (stereo not given)
active: locus YAL030W, strain snc1, hits give low values 1.09 [resistant] | locus YCR088W, strain abp1, hits give low values 1.11 [resistant] | locus YDL040C, strain nat1, hits give low values 1.08 [resistant] | locus YDR001C, strain nth1, hits give low values 1.1 [resistant] | locus YDR069C, strain doa4, hits give low values 1.12 [resistant] | locus YDR137W, strain rgp1, hits give low values 1.16 [resistant] | locus YDR195W, strain ref2 1.28 [resistant] | locus YDR297W, strain sur2, hits give low values 1.08 [resistant] | locus YDR334W, strain swr1, hits give low values 1.11 [resistant] | locus YEL061C, strain CIN8 (second series), hits give low values 1.09 [resistant] | locus YER016W, strain bim1, hits give low values 1.09 [resistant] | locus YER111C, strain swi4, hits give low values 1.09 [resistant] | locus YER155C, strain BEM2 (second series), hits give low values 1.17 [resistant] | locus YGL227W, strain vid30, hits give low values 1.1 [resistant] | locus YHR013C, strain ard1, hits give low values 1.18 [resistant] | locus YJL095W, strain BCK1 (second series), hits give low values 1.09 [resistant] | locus YJL115W, strain asf1, hits give low values 1.11 [resistant] | locus YJL129C, strain trk1, hits give low values 1.15 [resistant] | locus YJL154C, strain vps35, hits give low values 1.09 [resistant] | locus YJL187C, strain SWE1, hits give low values 1.08 [resistant] | locus YKR026C, strain gcn3, hits give low values 1.1 [resistant] | locus YKR091W, strain srl3, hits give low values 1.08 [resistant] | locus YLL026W, hits give low values 1.08 [resistant] | locus YLL041C, strain sdh2, hits give low values 1.08 [resistant] | locus YMR125W, strain sto1, hits give low values 1.13 [resistant] | locus YMR129W, hits give low values 1.08 [resistant] | locus YMR231W, strain pep5, hits give low values 1.08 [resistant] | locus YNL071W, strain lat1, hits give low values 1.09 [resistant] | locus YNR049C, strain mso1, hits give low values 1.09 [resistant] | locus YOR265W, strain rbl2, hits give low values 1.09 [resistant] | locus YPL106C, strain sse1, hits give low values 1.16 [resistant] | locus YPL240C, strain hsp82, hits give low values 1.09 [resistant]
inactive: locus YAL021C, strain ccr4, hits give low values 1.07 | locus YAL026C, strain drs2, hits give low values 1.02 | locus YBL061C, strain skt5, hits give low values 1.08 | locus YBR009C, strain hhf1, hits give low values 1.02 | locus YBR023C, strain chs3, hits give low values 1.07 | locus YBR171W, strain sec66, hits give low values 1.09 | locus YBR231C, strain swc5, hits give low values 1.08 | locus YBR279W, strain paf1, hits give low values 1.06 | locus YCL011C, strain gbp2, hits give low values 1.05 | locus YCL016C, strain dcc1, hits give low values 1.03 | locus YCL061C, strain MRC1, hits give low values 1.03 | locus YCL069W, strain vba3, hits give low values 1.07 | locus YDL005C, strain med2, hits give low values 1.08 | locus YDR159W, strain sac3, hits give low values 1.09 | locus YDR335W, strain msn5, hits give low values 1.02 | locus YDR392W, strain spt3, hits give low values 1.11 | locus YEL003W, strain gim4, hits give low values 1.03 | locus YEL037C, strain rad23, hits give low values 1.07 | locus YER015W, strain faa2, hits give low values 1.02 | locus YFR010W, strain ubp6, hits give low values 1.1 | locus YGL167C, strain pmr1, hits give low values 1.08 | locus YGL173C, strain kem1, hits give low values 1.02 | locus YGL240W, strain doc1, hits give low values 1.03 | locus YGL253W, strain hxk2, hits give low values 1.02 | locus YHR027C, strain rpn1, hits give low values 1.05 | locus YHR030C, strain SLT2, hits give low values 0.992 | locus YHR079C, strain IRE1, hits give low values 0.998 | locus YHR142W, strain chs7, hits give low values 1.08 | locus YJL092W, strain hpr5, hits give low values 1.07 | locus YJL095W, strain BCK1, hits give low values 0.957 | locus YJL164C, strain tpk1, hits give low values 1.05 | locus YJL166W, strain qcr8, hits give low values 1.01 | locus YJR066W, strain TOR1, hits give low values 0.957 | locus YKL160W, strain elf1, hits give low values 1.06 | locus YLL001W, strain dnm1, hits give low values 1.06 | locus YLR027C, strain aat2, hits give low values 1.07 | locus YLR113W, strain HOG1, hits give low values 0.999 | locus YLR221C, strain rsa3, hits give low values 1.01 | locus YLR258W, strain gsy2, hits give low values 1.07 | locus YLR262C, strain YPT6 (second series), hits give low values 1.09 | locus YLR320W, strain mms22, hits give low values 1.06 | locus YLR342W, strain FKS1, hits give low values 1.04 | locus YLR357W, strain rsc2, hits give low values 1.08 | locus YLR370C, strain arc18, hits give low values 1.04 | locus YLR384C, strain iki3, hits give low values 1.08 | locus YML120C, strain ndi1, hits give low values 1.03 | locus YMR058W, strain fet3, hits give low values 0.967 | locus YMR205C, strain PFK2, hits give low values 1.11 | locus YNL183C, strain NPR1, hits give low values 0.862 | locus YNL209W, strain ssb2, hits give low values 1.04 | locus YNL248C, strain rpa49, hits give low values 1.03 | locus YNL322C, strain KRE1 (second series), hits give low values 1.08 | locus YOR001W, strain rrp6, hits give low values 1.05 | locus YOR070C, strain gyp1, hits give low values 1.05 | locus YOR080W, strain dia2, hits give low values 1.06 | locus YOR083W, strain WHI5, hits give low values 0.992 | locus YOR106W, strain vam3, hits give low values 0.999 | locus YOR231W, strain MKK1, hits give low values 1.01 | locus YOR270C, strain vph1, hits give low values 1.15 | locus YOR290C, strain snf2, hits give low values 1.06 | locus YPL051W, strain arl3, hits give low values 1.07 | locus YPL078C, strain atp4, hits give low values 1.03 | locus YPL256C, strain CLN2, hits give low values 1.05

— PubChem BioAssay AID1159580 (chemical genetic matrix, 2015)
